Measurements: PubChem BioAssay AID1117319 (Southern Research Institute, 2015)
“And” between values parts separate entries of the source, which are not always exact repeats. Equal values may be shown once. Out of some 260,000 compounds screened, about 1,500 (0.58%) were called active. Not shown: some 5% with an inconclusive outcome.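 Rule for the calls: active = inhibition above a set limit at one or more doses, reproduced on every date tested; inconclusive = results disagree between test dates, or hit never tested in dose response; inactive = the rest.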 Only a sample is shown. Entries with a potency or affinity are not part of this list.

Biological target: Virion infectivity factor (Human immunodeficiency virus type 1 group M subtype B (isolate BH10)) + Virion infectivity factor (Human immunodeficiency virus type 1 group M subtype B (isolate BRU/LAI)) + Virion infectivity factor (Human immunodeficiency virus type 1 group M subtype B (isolate PCV12)) + Virion infectivity factor (Human immunodeficiency virus type 1 group M subtype B (isolate HXB2)) + DNA dC->dU-editing enzyme APOBEC-3G (Homo sapiens) (UniProt P69720+P69721+P69722+P69723+Q9HC16)
Assay: HIV-1 Vif–A3G interaction blockers – biochemical, TR-FRET, GST-Vif 1-94, biotin-A3G peptide, dose response retest, primary screen (AID 1117319);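 note: Vif residues 1-94 fused to GST binding biotinylated APOBEC3G peptide 110-148; 0% = full assay without inhibitor and 100% = GST in place of GST-Vif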
Conditions: TR-FRET GST-Vif / biotin-A3G peptide binding; active compounds read high

inhibition, inactive:
CSCCC(NS(=O)(=O)c1ccc(C)cc1)C(=O)NCC(C)(C)N1CCOCC1 (stereo not given) 26.5%
CCOc1cc(C(=O)Oc2cc(C)[nH]c(=O)c2[N+](=O)[O-])cc(OCC)c1OCC -2.15%
CCCC(=O)Nc1nnc(-c2ccco2)s1 5.96%
CC(C)C(=O)Nc1nnc(-c2ccco2)s1 -4.43%
O=C(COC(=O)Cn1cnc2ccccc2c1=O)NCc1ccccc1 -5.43%
Cc1nn(Cc2ccccc2)c(C)c1C(=O)OCC(=O)c1cc(C)n(CC(F)(F)F)c1C 13.3%
COCCn1c(C)cc(C(=O)COC(=O)c2c(C)nn(Cc3ccccc3)c2C)c1C 15.2%
C=CCOc1ccc(CNc2nccs2)cc1OC -2.98%
Cn1nnnc1SCc1cc(=O)n2ccsc2n1 8.97%
COc1ccc(OCCNC(=S)Nc2cccc3ccccc23)cc1 2.41%
O=C(NC(NC(=S)Nc1cccc(C(=O)O)c1)C(Cl)(Cl)Cl)OCc1ccccc1 (stereo not given) 16%
CCCCOC(=O)c1cc(C)nc2ccc(Br)cc12 10.8%
CC1=C(C(=O)Nc2ccccc2)C(c2ccco2)NC(=O)N1 (stereo not given) -0.31%
CC1=C(C(=O)Nc2ccccc2)C(c2ccco2)NC(=S)N1 (stereo not given) -0.58%
N#C/C(=C\c1cccs1)C(=O)N1CCOCC1 4.24%
CCOc1ccc(-n2cc(C(=O)NCCOC)c3cc(OC)c(OC)cc3c2=O)cc1 -0.11%
CC1=CCC2C(=O)N(c3ccc4ccccc4n3)C(=O)C2C1 (stereo not given) 3.04%
O=C(COC(=O)c1n[nH]c(=O)c2ccccc12)c1ccc(Cl)cc1 -6%
COc1ccc([C@H]2CC(=O)c3c(O)cc(O)cc3O2)cc1O 9.99%
COc1cc(C2CC(=O)c3c(O)cc(O)cc3O2)ccc1O (stereo not given) 9.19%
O=[N+]([O-])c1cc2c(c(CSc3ncccn3)c1)OCOC2 1.34%
Cc1nnc(SCc2cc([N+](=O)[O-])cc3c2OCOC3)n(N)c1=O 20.5%
COc1ccc(CCNC(=O)COc2coc(CN3c4ccccc4CC3C)cc2=O)cc1OC (stereo not given) 3.96%
CCOC(=O)c1oc2ccc(/C=N/O)c(Cl)c2c1C -0.46%
CC1CN(C(=O)COC(=O)c2cnc(Cl)c(Cl)c2)CC(C)O1 (stereo not given) -12.2%
Nc1ncnc2c1ncn2[C@@H]1O[C@H](CNC(=O)[C@@H]2C[C@H](F)CN2)[C@@H](O)[C@H]1O -0.68%
COc1cccc(CNc2ccc(F)c([N+](=O)[O-])c2)c1O -12%
COCCCn1c(=NC(=O)c2ccncc2)c(C#N)cc2c(=O)n3cccc(C)c3nc21 3.9% and 7.65%
CCCCn1c(=NC(=O)c2ccc3c(c2)OCO3)c(C#N)cc2c(=O)n3cccc(C)c3nc21 6.53%
O=C(c1cccc(S(=O)(=O)N2CCc3ccccc32)c1)N1CCN(c2ccccn2)CC1 -7.91%
Cc1cnc(C(=O)OCC(=O)Nc2cc(-c3cc(C)c(C)cc3C)nn2-c2ccccc2)cn1 3.14%
COc1ccccc1-n1c(-c2cc(-c3ccc(F)cc3)n[nH]2)n[nH]c1=S 0.73%
COc1ccccc1-n1c(-c2ccco2)n[nH]c1=S -2.63%
S=c1[nH]nc(-c2cc(-c3ccco3)[nH]n2)n1-c1cccc2ccccc12 16.8%
S=c1[nH]nc(-c2cc(-c3ccco3)[nH]n2)n1-c1ccccc1 4.55%
Cc1cc2c(cc1C)NC1=C(N2)OC(c2cccc(O)c2)C1=O (stereo not given) 5.24%
NS(=O)(=O)c1ccc(CCNC(=O)CSc2ccsc2[N+](=O)[O-])cc1 4.39%
CC(=O)N1CCN(C(=O)CCNC(=O)c2ccc(Br)cc2)CC1 0.92%
CCN1CCN(c2nc3ccccn3c(=O)c2/C=C(\C#N)S(=O)(=O)c2ccccc2)CC1 -0.55%
COC(=O)c1ccc(C(=O)NN)cc1 -8.26%
Cc1cccc(NC(=O)Cc2ccc(F)cc2)c1 -2.86%
Cc1ccc(NC(=O)CCc2nc(-c3cccs3)no2)c(Br)c1 0.83%
C(=C\c1ccc2ccccc2n1)/c1ccccc1 10.9%
Fc1ccccc1/C=C/c1ccc2ccccc2n1 1.57%
CN(C)c1c2ccccc2nc2c(F)c(F)c(F)c(F)c12 -2.85%
Cc1c(N(C)C)nc2ccccc2c1N -3.71%
CNC(=O)COc1coc(CN2CCN(c3cccc(Cl)c3)CC2)cc1=O 6.04%
CCOc1ccccc1OCC(=O)NC1CCCCC1 -0.58%
CCOC(=O)N/N=C(/c1ccccc1)C1CCCCC1 -4.75%
CCN(C(=O)COC(=O)/C=C/c1cnc2ccccc2n1)c1ccccc1 -2.53%
CCOCC(=O)OCC(=O)Nc1cc(OC)c([N+](=O)[O-])cc1C 7.7%
COc1cccc(-c2nnc(SCC(=O)Nc3cc(C)ccc3OC)n2N)c1 3.89%
CCn1cc[n+](C)c1P(c1ccccc1)c1ccccc1 3.82%
COCCCn1c(=O)c2sccc2n2c(CCCC(=O)NCc3ccccc3OC)nnc12 -3.09%
Cc1ccc([N+](=O)[O-])cc1S(=O)(=O)Nc1cccc(S(=O)(=O)NC2=NCCC2)c1 3.32%
O=[N+]([O-])c1ccc(Cl)c(S(=O)(=O)NC2=NCCC2)c1 -7.04%
CC1(C)CC(=O)C=C(c2n[nH]nc2-c2ccc(F)c(F)c2)C1 -13.9%
CCOC(=O)c1cc(-c2ccc(OC)cc2OC)nn1-c1ccc(C(=O)O)cc1 4.72%
CN1CCc2c(sc(NC(=O)c3ccc(S(=O)(=O)N4CCOCC4)cc3)c2C(N)=O)C1 18.7%
CC(C)N1CCc2c(sc(NC(=O)c3ccc(S(=O)(=O)N4CCOCC4)cc3)c2C(N)=O)C1 -2.18%
Cc1c(C(=O)N(C)Cc2nc3ccccc3c(=O)[nH]2)oc2ccccc12 -2.36%
Cc1ccc(NC2=CC(=O)CC(c3ccco3)C2)c(N)c1 (stereo not given) 23.3%
O=C1C=C(NCc2ccc(Cl)cc2)CC(c2ccco2)C1 (stereo not given) 32.3%
O=C1C=C(Nc2ccc(Cl)cc2Cl)CC(c2ccco2)C1 (stereo not given) 2.86%
Cc1ccc(C2CC(=O)C=C(NCC(C)C)C2)cc1 (stereo not given) 3.68%
Cc1ccnc(NC(=O)c2ccc3c(c2)OCO3)c1 4.65%
Cc1cc(C)c2c(c1)/C(=N\N=c1\sc3ccccc3n1C)C(=O)N2 0.52%
Cc1cccc2c1NC(=O)C2=O 32.4%
COc1ccc(OC)c(NC(=O)CCN2CCN(C)CC2)c1 2.28%
COc1ccc(OC)c(NC(=O)CCN2CCCCC2)c1 -3.02%
N#Cc1cccc(NC(=O)CSc2nnc(-c3n[nH]c4ccccc34)o2)c1 -4.45%
Cc1cccc(-n2nnnc2SCC(=O)c2cc(C)n(CC3CCCO3)c2C)c1 (stereo not given) 22.8%
Cc1ccc(-n2nnnc2SCC(=O)c2cc(C)n(CC3CCCO3)c2C)cc1 (stereo not given) -3.58%
Cc1cc(C(=O)COC(=O)c2ccccc2O)c(C)n1CC1CCCO1 (stereo not given) -14.1%
CCn1c(C)cc(C(=O)CN2C(=O)c3ccccc3S2(=O)=O)c1C 6.44%
Cc1cc(C(=O)COC(=O)c2ccccc2Br)c(C)n1CC1CCCO1 (stereo not given) 30.3%
CCCn1c(C)cc(C(=O)CN2C(=O)c3ccccc3S2(=O)=O)c1C 0.72%
COc1ccc(OCC(=O)Nc2ccc(OC)c(S(=O)(=O)N3CCCCC3)c2)cc1 -0.4%
N#CC1=C(S)N=C(N)C(c2nc(-c3ccccc3)cs2)C12CCCCC2 (stereo not given) 13.7%
CCOC(=O)c1ccc(NC(=O)CSc2nnc(Cn3c(=O)sc4ccccc43)n2C)cc1 -11.7%
O=C(CN(C(=O)CNS(=O)(=O)c1ccc(F)cc1)C1CCCC1)NCc1ccco1 -8.82%
COC(=O)Cn1cnc2c(nnn2-c2ccc(OC)cc2)c1=O -8.1%
O=C(/C=N/O)NCc1cccnc1 -3.6%
O=C(N=C1SC2CS(=O)(=O)CC2N1c1ccc(Br)cc1)C1CCCO1 (stereo not given) 2.67%
NC(=O)CN1C(=O)/C(=c2\sc3nc(=O)c(Cc4ccccc4)nn3c2=O)c2ccccc21 -13.2%
COC(=O)c1cc(Br)c(=O)n(CC(C)C)c1 4.6%
CC(C)c1cc(C(=O)OCC(=O)NC2CC2)c(O)c(C(C)C)c1 1.52%
CC1CCCCN1c1ccc(N)cc1C(N)=O (stereo not given) 0.06%
Nc1cc(C(=O)O)ccc1N1CCCCCC1 8.01%
NC(=O)c1cc(N)ccc1N1CCCCC1 -6.02%
COC(=O)c1ccc(N2CCCCC2)c(N)c1 24.1%
Cc1cccc(NC(=O)C2SC(=Nc3c(C)cccc3C)C(C(=O)N3CCOCC3)=C2N)c1 (stereo not given) 13.6%
N#Cc1ccccc1CN1C(=O)NC(Cc2c[nH]c3ccccc23)C1=O (stereo not given) -3.01%
COc1ccc(C(=O)N/N=C/c2ccc(SC)cc2)cc1 -0.44%
COc1ccc(/C=N/NC(=O)c2ccc3c(c2)OCO3)cc1 -0.02%
